Reference: PubChem BioAssay AID1159580 (chemical genetic matrix, 2015)
“And” between values parts separate entries of the source, which are not always exact repeats. Equal entries are not always repeated. Out of some 5,500 compounds screened, about 2,000 (36%) were called active. Inconclusive results (about 18%) are left out. Cut-off read from the data, not from the text of the source: active = normalized growth mostly below about 0.91 (no sharp cut-off); inconclusive = no clear call, values can overlap the other calls; inactive = mostly above about 0.92. Some of the results follow.

Experiment: chemical genetic growth profiling, strain panel (AID 1159580);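 note: tested at 20 µM; growth read once vehicle control cultures reached saturation at 30 °C; 1 = growth at the plate median or of vehicle wells; lower values mean less growth of the strain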
Conditions: S. cerevisiae deletion strains, growth OD

Measured: normalized growth

NCCc1c[nH]c2ccccc12
inactive: locus YAL013W, strain DEP1, active compounds read low 0.983 and 0.988 | locus YAL021C, strain ccr4, active compounds read low 0.967 | locus YAL026C, strain drs2, active compounds read low 0.96 | locus YAL030W, strain snc1, active compounds read low 0.969 | locus YAL040C, strain CLN3, active compounds read low 1.08 | locus YBL061C, strain skt5, active compounds read low 0.959 | locus YBR009C, strain hhf1, active compounds read low 0.988 | locus YBR021W, strain FUR4, active compounds read low 1.01 | locus YBR023C, strain chs3, active compounds read low 0.945 | locus YBR171W, strain sec66, active compounds read low 0.955 | locus YBR229C, strain ROT2, active compounds read low 0.954 | locus YBR231C, strain swc5, active compounds read low 0.962 | locus YBR279W, strain paf1, active compounds read low 0.942 | locus YCL011C, strain gbp2, active compounds read low 0.945 | locus YCL016C, strain dcc1, active compounds read low 0.98 | locus YCL029C, strain bik1, active compounds read low 0.994 | locus YCL061C, strain MRC1 (second series), active compounds read low 0.998 | locus YCL061C, strain MRC1, active compounds read low 0.967 | locus YCL069W, strain vba3, active compounds read low 0.973 | locus YCR088W, strain abp1, active compounds read low 0.967 | locus YDL005C, strain med2, active compounds read low 0.974 | locus YDL035C, strain GPR1, active compounds read low 0.977 | locus YDL040C, strain nat1, active compounds read low 0.96 | locus YDL074C, strain BRE1, active compounds read low 1 | locus YDL101C, strain DUN1, active compounds read low 0.987 | locus YDL134C, strain PPH21, active compounds read low 0.964 | locus YDL185W, strain tfp1, active compounds read low 0.988 | locus YDL192W, strain arf1, active compounds read low 0.985 | locus YDR001C, strain nth1, active compounds read low 0.954 | locus YDR069C, strain doa4, active compounds read low 0.913 | locus YDR101C, strain arx1, active compounds read low 1.01 | locus YDR137W, strain rgp1, active compounds read low 0.934 | locus YDR150W, strain NUM1, active compounds read low 0.967 | locus YDR159W, strain sac3, active compounds read low 0.925 | locus YDR162C, strain NBP2, active compounds read low 0.954 | locus YDR195W, strain ref2 0.926 | locus YDR297W, strain sur2, active compounds read low 0.967 | locus YDR318W, strain mcm21, active compounds read low 0.999 | locus YDR334W, strain swr1, active compounds read low 0.94 | locus YDR335W, strain msn5, active compounds read low 0.961 | locus YDR363W, strain ESC2, active compounds read low 0.975 | locus YDR388W, active compounds read low 0.997 | locus YDR392W, strain spt3, active compounds read low 1.01 | locus YDR502C, strain sam2, active compounds read low 0.993 | locus YEL003W, strain gim4, active compounds read low 0.978 | locus YEL037C, strain rad23, active compounds read low 0.958 | locus YEL061C, strain CIN8 (second series), active compounds read low 0.957 | locus YEL061C, strain CIN8, active compounds read low 0.98 | locus YER002W, strain NOP16, active compounds read low 0.99 | locus YER015W, strain faa2, active compounds read low 0.975 | locus YER016W, strain bim1, active compounds read low 0.964 | locus YER110C, active compounds read low 0.967 | locus YER111C, strain swi4, active compounds read low 0.973 | locus YER155C, strain BEM2 (second series), active compounds read low 0.923 | locus YER155C, strain BEM2, active compounds read low 0.998 | locus YER167W, strain BCK2, active compounds read low 0.982 | locus YFR010W, strain ubp6, active compounds read low 0.951 | locus YGL078C, strain dbp3, active compounds read low 0.98 | locus YGL086W, strain mad1, active compounds read low 0.966 | locus YGL167C, strain pmr1, active compounds read low 0.939 | locus YGL173C, strain kem1, active compounds read low 0.992 | locus YGL227W, strain vid30, active compounds read low 0.937 | locus YGL240W, strain doc1, active compounds read low 0.964 | locus YGL248W, strain PDE1, active compounds read low 0.983 | locus YGL253W, strain hxk2, active compounds read low 0.952 | locus YGR078C, strain PAC10, active compounds read low 1.01 and 0.994 | locus YGR135W, strain pre9, active compounds read low 0.989 | locus YGR229C, strain SMI1, active compounds read low 1.01 | locus YGR252W, strain gcn5, active compounds read low 0.911 | locus YHR013C, strain ard1, active compounds read low 0.949 | locus YHR027C, strain rpn1, active compounds read low 0.962 | locus YHR030C, strain SLT2, active compounds read low 0.987 and 0.959 | locus YHR079C, strain IRE1 (second series), active compounds read low 0.998 | locus YHR079C, strain IRE1, active compounds read low 0.957 | locus YHR094C, strain hxt1, active compounds read low 0.994 | locus YHR129C, strain ARP1, active compounds read low 1 | locus YHR142W, strain chs7, active compounds read low 0.965 | locus YHR200W, strain rpn10, active compounds read low 1 | locus YIL066C, strain RNR3, active compounds read low 0.985 | locus YIL073C, strain SPO22, active compounds read low 0.959 | locus YIL125W, strain kgd1, active compounds read low 0.983 | locus YIR030C, strain dcg1, active compounds read low 0.981 | locus YJL092W, strain hpr5, active compounds read low 0.963 | locus YJL095W, strain BCK1 (second series), active compounds read low 0.96 | locus YJL095W, strain BCK1, active compounds read low 1.03 and 0.994 | locus YJL115W, strain asf1, active compounds read low 0.961 | locus YJL129C, strain trk1, active compounds read low 0.963 | locus YJL134W, strain LCB3, active compounds read low 0.984 | locus YJL154C, strain vps35, active compounds read low 0.948 | locus YJL164C, strain tpk1, active compounds read low 0.989 | locus YJL166W, strain qcr8, active compounds read low 0.938 | locus YJL168C, strain set2, active compounds read low 1 | locus YJL187C, strain SWE1 (second series), active compounds read low 1 | locus YJL187C, strain SWE1, active compounds read low 0.967 | locus YJR043C, strain POL32, active compounds read low 1.02 | locus YJR066W, strain TOR1, active compounds read low 0.926
